The supplement of paper PMC10811239

Key:
Assay in all cases: bioluminescence (viable cell) signal fold change after vs before treatment, normalised to DMSO (ratio); higher = more tumour cell growth / less inhibition
Conditions in all cases: 10 µM; treatment time 6 days
[1] = test system: LEGO organoid PT (PTEN-/-; TP53-/-)
Description: (§1)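 Luc2-labelled iPSC-derived glioblastoma-like organoids (LEGOs, genotypes PT = PTEN-/-;TP53-/-, PTCC = plus CDKN2A/B-/-, PTN = plus NF1-/-) were treated with 10 uM drug for 6 days (applied every other day) at 37 C. Bioluminescence imaging was done before treatment and 2 days after the last dose. BLI signals were normalised to the DMSO control on the same day and then to the pre-treatment signal (N=3).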

[2] = test system: LEGO organoid PTCC (PTEN-/-; TP53-/-; CDKN2A-/-; CDKN2B-/-)
Description: as §1

[3] = test system: LEGO organoid PTN (PTEN-/-; TP53-/-; NF1-/-)
Description: as §1

`CCCN[C@H]1CCc2nc(N)sc2C1.Cl.Cl.O` [Pramipexole 2HCl Monohydrate] was tested, and the bioluminescence [1] was 1.35, the bioluminescence [2] was 0.567 and the bioluminescence [3] was 0.629.
In the case of `CCc1cc2c(cc1N1CCC(N3CCOCC3)CC1)C(C)(C)c1[nH]c3cc(C#N)ccc3c1C2=O.Cl` [Alectinib hydrochloride], the bioluminescence [1] is reported as 0.656, the bioluminescence [2] is reported as 0.838 and the bioluminescence [3] is reported as 1.36.
For `C/C=C(/C)C(=O)O[C@H]1C(C)=C[C@]23C(=O)[C@@H](C=C(CO)[C@@H](O)[C@]12O)[C@H]1[C@@H](C[C@H]3C)C1(C)C` [Ingenol Mebutate], the bioluminescence [1] was 0.841, the bioluminescence [2] was 1.37 and the bioluminescence [3] was 2.33.
`CCCNS(=O)(=O)Nc1ncnc(OCCOc2ncc(Br)cn2)c1-c1ccc(Br)cc1` [Macitentan] showed a bioluminescence [1] of 1.16, a bioluminescence [2] of 0.835 and a bioluminescence [3] of 0.938.
`N[C@@H]1CONC1=O` [D-Cycloserine] was tested, and the bioluminescence [1] was 1.3, the bioluminescence [2] was 1.11 and the bioluminescence [3] was 1.69.
`Cc1cn(-c2cc(NC(=O)c3ccc(C)c(Nc4nccc(-c5cccnc5)n4)c3)cc(C(F)(F)F)c2)cn1` [Nilotinib] showed a bioluminescence [1] of 2.55, a bioluminescence [2] of 1.4 and a bioluminescence [3] of 3.9.
For `CC(=O)N[C@@H](CS)C(=O)O` [Acetylcysteine], the bioluminescence [1] was 1.23, the bioluminescence [2] was 1.21 and the bioluminescence [3] was 3.17.
Compound `O=C1NC(=O)C(c2ccccc2)(c2ccccc2)N1` [Phenytoin] has a bioluminescence [1] of 0.795, a bioluminescence [2] of 0.982 and a bioluminescence [3] of 1.39.
`Cc1c(C)c2c(c(C)c1O)CC[C@@](C)(CCC[C@H](C)CCC[C@H](C)CCCC(C)C)O2` [α-Vitamin E] showed a bioluminescence [1] of 1.31, a bioluminescence [2] of 1.41 and a bioluminescence [3] of 2.48.
For `CCOc1nc2cccc(C(=O)OC(C)OC(=O)OC3CCCCC3)c2n1Cc1ccc(-c2ccccc2-c2nn[nH]n2)cc1` (stereo not given) [Candesartan Cilexetil], the bioluminescence [1] was 1.14, the bioluminescence [2] was 1.17 and the bioluminescence [3] was 1.04.
